The values below come from PubChem BioAssay AID651958 (The Scripps Research Institute Molecular Screening Center, 2012).

Several values for one entry are separate records, joined by “and”; a condition that tells them apart may be missing. Identical values can stand only once. Among all 370,000 compounds or so, about 2,000 (0.54%) were called active. Shown is part of a subset that was picked to be rich in actives. Unmarked numbers belong to inactive results. Rule as the data show it: active = inhibition above about 30%; inactive = the rest.

This assay has as its system Crimean-Congo hemorrhagic fever virus L polyprotein viral ovarian tumor (vOTU) protease domain. Nature of the assay: CCHFV vOTU protease inhibitors, primary screen, biochemical, Pep-AMC substrate, fluorescence (AID 651958). Also: 0% = vehicle wells with enzyme and 100% = no enzyme wells. As to conditions: at 11.5 µM, stronger effect = higher value.
As a reminder, the inhibition is the drop in the measured response relative to a control, in per cent. Take `CCCCn1ccnc1C(=O)c1cccc(S(=O)(=O)N2c3ccccc3CC2C)c1` (stereo unspecified): the inhibition was 26.1%.
The same measure for `CC(=O)N(C1=C(Cl)C(=O)c2ccccc2C1=O)c1ccc(C(=O)O)cc1`: 99.3% (active).
The value for `CCCn1c(N)c(C(=O)CSc2nnc(Cc3cccs3)n2C2CC2)c(=O)[nH]c1=O` was -3.09%; that for `Cc1ccc(S(=O)(=O)NC2CCCCCC2)cc1C(N)=O` was -2.9%.
Turning to `CC(C)CN1CCC1(C)C(=O)Nc1ccc(OC(F)F)cc1` (stereo unspecified), the inhibition is 15.4%.
The same measure for `O=C(Nc1ccc(F)cc1)C(=O)c1cn(CC(=O)N2CCOCC2)c2ccccc12`: -0.24%; for `CCOC(=O)c1cc2c(=O)[nH]c(C(Cl)(Cl)Cl)nc2o1`: -3.85%; for `OCC(CO)(CO)NCc1ccc(-c2ccccc2)cc1`: -4.11%.
`O=C(NCCc1ccc(Cl)cc1Cl)c1cc([N+](=O)[O-])c[nH]c1=O`: the inhibition is 30.7% (active).
The value for `CCCCC(O)(CCCC)C(=O)NN(C(=O)CCl)c1ccccc1` was 8.68%; that for `C#CCO[C@@H]1C[C@H](n2cnc3c(=O)[nH]c(NC(=O)C(C)C)nc32)O[C@@H]1CO` was -9.39%.
The same measure for `Cc1ccc(S(=O)(=O)N2CCOCC2)cc1C(=O)NC(=S)N(Cc1ccccc1)C(C)C`: -6.59%.
The same measure for `CC(C)(C)NC(=O)C(c1ccco1)N(Cc1ccc2c(c1)OCO2)C(=O)Cn1nnc2ccccc21` (stereo unspecified): 5.93%.
As to `Cc1ccc(NC(=S)NCCN2CCOCC2)cc1`, the inhibition was 36.5% (active).
The same measure for `O=C(c1ccc(F)cc1)N1CCC(C(=O)N2CCN(S(=O)(=O)c3ccccc3Br)CC2)CC1`: -5.29%; for `CCOC1=C2CN(S(=O)(=O)c3ccc(C)cc3)[C@H](c3cccs3)C[C@H]2[C@H]2C(=O)N(c3ccccc3)C(=O)[C@H]2C1`: -5.03%.
The same measure for `COP(=O)(OC)C(NC(=O)c1ccc(C)cc1)C(Cl)(Cl)Cl` (stereo unspecified): -12.8%; for `CC1CCCCC12NC(=O)N(CC(=O)OCC(=O)NCc1ccc(F)cc1)C2=O` (stereo unspecified): 34.9% (active); for `O=C(CCl)N(Cc1cccc([N+](=O)[O-])c1)c1cccc(Cl)c1`: 0.95%.
The value for `CCC(C)(C)NC(=O)C(c1ccc(O)cc1)N(Cc1ccco1)C(=O)CCC(=O)Nc1ccccn1` (stereo unspecified) was 0.91%.
Take `CCOc1ccc(C2C(C#N)=C(N)N(N(C)C)C3=C2C(=O)CCC3)cc1` (stereo unspecified): the inhibition was 16.2%.
The value for `O=C1Nc2ccccc2-n2nnnc2C1N1CCN(c2cccc(C(F)(F)F)n2)CC1` (stereo unspecified) was 32.5% (active).
The same measure for `Clc1ccc(C2=CSC3=Nc4cccc5cccc(c45)N23)cc1`: 103% (active); for `Cc1cc(C)cc(NC(=S)NC2CC3CCCC(C2)N3Cc2cccs2)c1` (stereo unspecified): -9.42%; for `NS(=O)(=O)c1ccc(CCNC(=O)c2ccc(Cl)cc2[N+](=O)[O-])cc1`: 2.43%.
The same measure for `O=C(N/N=C/c1ccc(O)c(O)c1)C1c2ccccc2Oc2ccccc21`: 4.82%.
In the case of `Cc1ccc(-n2c(SCC(=O)Nc3cccc4ccccc34)nnc2-c2ccccn2)cc1`, the inhibition is -2.55%.
The same measure for `Oc1c(CN2CCN(c3ccc(F)cc3)CC2)cc(Cl)c2cccnc12`: 31.6% (active).
The same measure for `CC(=O)Nc1ccc(NC(=O)CSc2nnnn2-c2ccccc2F)cc1`: 2.7%.
The value for `Cc1cccc(C)c1NC(=O)CNC(=O)Cc1ccc(Br)cc1` was -10.5%; that for `Cc1ccc(N(CCC(=O)O)S(=O)(=O)c2cccc(C(F)(F)F)c2)cc1` was -2.86%.
Consider `O=C(OC(C(=O)NC1CCCC1)c1ccc(F)cc1)c1ccno1` (stereo unspecified), for which the inhibition was -21.1%.
The value for `COC(=O)c1cc(C(=O)OCC(=O)Nc2cc(C)on2)cc([N+](=O)[O-])c1` was 4.92%; that for `CC1CCCN(S(=O)(=O)c2ccc(N(C(=O)c3cnccn3)C(C(=O)NC3CCCCC3)c3cccs3)cc2)C1` (stereo unspecified) was 3.18%.
The value for `Cc1nc(N)nc(SCc2ccc([N+](=O)[O-])cc2)c1N` was -13.9%; that for `CCOc1ccc(C(=O)Nc2ccc(S(=O)(=O)NCC3CCCO3)cc2)cc1OCC` (stereo unspecified) was 35% (active); that for `O=C(COCc1cc(-c2ccc3c(c2)OCO3)on1)N1CCN(c2cccc(Cl)c2)CC1` was 7.08%.
Turning to `COCCNC(=O)Nc1ccc2nc(-c3ccco3)c(-c3ccco3)nc2c1`, the inhibition is 36% (active).
The same measure for `C[C@]12C=CC(=O)C=C1CC[C@@H]1[C@@H]2C(=O)C[C@@]2(C)[C@H]1CC[C@]2(O)C(=O)CO`: 0.7% and 3.02%; for `COc1c(F)c(F)c(-c2csc(N)n2)c(F)c1F`: -1.03%.
`N#Cc1cccc(CSc2nnc(CCCO)n2-c2ccccc2)c1`: the inhibition was -2.93%.
The value for `Cc1ccc(S(=O)(=O)N2CCC(=O)N([C@H](COCc3ccccc3)Cc3ccccc3)CC2)cc1` was 4.4%.
The value for `COc1ccc(NC(=O)C[C@H]2C(=O)N(CCc3ccccc3)C[C@@H]2C)cc1` was 29.5% (active).
The value for `CCn1c(SCC(=O)NC2=NCCS2)nnc1C(C)NC(=O)c1ccccc1F` (stereo unspecified) was 0.18%; that for `COc1ccc(N2CCN(C3CCCCC3NS(=O)(=O)c3ccccc3)CC2)cc1` (stereo unspecified) was 19.5%; that for `O=C(NCc1ccc(F)cc1)c1cc(C2CCCCN2C(=O)c2cccs2)on1` (stereo unspecified) was -3.47%.
For the molecule `COC(=O)c1ccccc1N=Nc1c(C)[nH][nH]c1=O`, the inhibition is -9.29%.
The same measure for `COc1ccc2c(c1)CCc1cn3ncc(C#N)c3nc1-2`: -345%; for `COCCn1c(=O)[nH]c(=O)c2cc(C(=O)c3cc(OC)ccc3O)cnc21`: 16.3%.
The value for `CCc1ccc(NC(=O)CN2C(=O)COc3ccc(S(=O)(=O)N4CCCC4)cc32)cc1` was -0.54%; that for `COC(=O)[C@@]12C[C@@H](CC(=O)NCc3cccc(C(F)(F)F)c3)C(=O)N(Cc3ccco3)C1=CCC(C)(C)C2` was 34.5% (active); that for `CN(C)c1ccc(NC(=O)CSc2n[nH]c(-c3ccco3)n2)cc1` was 4.49%.
The value for `COc1ccc(-c2cn(-c3ccc(C)cc3)c(=O)n2CC(=O)Nc2ccc(OC)c(OC)c2)cc1` was 15.2%; that for `Cc1cc(OCCN2CCCC2)cc(C(C)C)c1` was -8.52%.
For `O=C(NC1=CC(=O)c2ccccc2C1=O)c1ccccc1`, the inhibition is 101% (active).
Take `COP(=O)(Sc1ccccc1)C(Cc1ccccc1)NC(=O)OCc1ccccc1` (stereo unspecified): the inhibition is 3.36%.
The value for `Cc1cccc(N)c1SC1CCCCC1O` (stereo unspecified) was -10%; that for `COc1ccc(CCC(C)N2CCc3ccccc3C2)cc1` (stereo unspecified) was 2.02%.
The same measure for `Cc1ccc(S(=O)(=O)N2CCN(C(=O)c3cccs3)CC2)cc1`: -14.5%.
The same measure for `Cc1ccc(CSc2nc3[nH]ncc3c(=O)[nH]2)cc1`: -0.35%; for `O=C(/C=C/c1cccs1)c1cc(Cl)ccc1OC(=O)N1CCOCC1`: 10.7%; for `[2H]C(CCOS(N)(=O)=O)c1ccccc1` (stereo unspecified): -9.88%.
With `COC(=O)[C@]12C[C@H](CC(=O)NCc3ccccc3)C(=O)N(CCC3=CCCCC3)C1=C[C@H](C(C)(C)C)O[C@@H]2C`, the inhibition is 24.8%.
`Cc1ccc(C)c(NC(=O)c2cc(-c3cc(C)cc(C)c3O)n[nH]2)c1`: the inhibition is -1.49%.
`CC(C)[C@@H](C(=O)O)N(Cc1cccc(CN([C@H](C(=O)O)C(C)C)S(C)(=O)=O)c1)S(C)(=O)=O`: the inhibition is 1.18%.
The value for `CCOC(=O)c1ccc(Nc2cc3ccccc3c(=O)[nH]2)cc1` was 94.2% (active); that for `Cc1ccc(NC(=O)c2ccc(S(=O)(=O)NCC3CCCO3)cc2)cc1C` (stereo unspecified) was -7.16%; that for `COc1cc(NC(=S)N2CCCC(C)C2)c(OC)cc1Cl` (stereo unspecified) was 7.18%.
The value for `COc1ccc2c(c1)[C@@]13CCCCC1[C@@H](C2)NCC3` (stereo partly specified) was -1.34%.
As to `CCc1cccc(C)c1N(C(=O)Cn1c(CO)nc2ccccc21)C(C)COC` (stereo unspecified), the inhibition is 6.13%.
Take `O=C(Nc1cccc2c1CCCC2)C1CCN(C(=O)NC2CCCCC2)CC1`: the inhibition was -8.92%.
The same measure for `Cn1cc(CN2CCC(C(O)CCc3ccccc3)CC2)c(-c2ccccc2F)n1` (stereo unspecified): -4.04%; for `Cc1ccc(Sc2cc(N3CCOCC3)nc(-c3ccccc3)n2)cc1`: 13.3%; for `Cc1ccc(CN2CCCCC(NC(=O)C3CCCCC3)C2=O)cc1` (stereo unspecified): 6.33%.
The value for `CCOc1cc(NC(=O)c2ccccc2C(=O)O)c(OCC)cc1NC(=O)c1ccccc1F` was 35.5% (active); that for `COc1ccc(S(=O)(=O)NC(C)C(=O)N2CCCCCC2)cc1` (stereo unspecified) was -2.68%; that for `CSCCC(NC(=O)COc1ccccc1)C(=O)N1CCN(c2cccc(C(F)(F)F)c2)CC1` (stereo unspecified) was 13.9%.
The same measure for `Cc1noc(C)c1S(=O)(=O)N(C)C[C@H]1OCCCC[C@@H](C)Oc2ccc(NC(=O)CCCN(C)C)cc2C(=O)N([C@H](C)CO)C[C@@H]1C`: -8.1%; for `CCc1ccc(OCC(=O)NCC(c2ccc(Cl)cc2)N2CCCCC2)cc1` (stereo unspecified): 31% (active); for `Cc1ccc(O)c(NC(=O)c2cc(-c3ccco3)on2)c1`: -0.2%.
Take `Oc1ccc(N=Cc2sc3ccccc3c2Cl)cc1`: the inhibition is 97.4% (active).
The value for `CN1OC[C@@H]2CN(C(=O)c3cccnc3)[C@H](c3ccc(N4CCCCC4)cc3)C[C@@H]21` was -0.01%; that for `CCOc1ccccc1NC(=O)c1cc(S(=O)(=O)N2CCC3(CC2)OCCO3)ccc1F` was -13.4%; that for `CCCCCC(=O)N1C[C@H](O)[C@@H](n2cc(COC(=O)c3ccccc3)nn2)C[C@@H]1c1ccc(C)cc1` was 30.5% (active).
The same measure for `CC(C)c1ccc(O)c(CN2CCN(c3ccccc3)CC2)c1`: -12.4%; for `CCCCCCCCN1C(=O)[C@@H](CC(=O)NCc2ccc(C)o2)C[C@@]2(C(=O)OC)C1=C[C@H](C(C)(C)C)O[C@@H]2C`: 17.8%.
